A selection: hits, their analogues and other compounds. The true share with any hit is near 2.3%.
U2OS ROS induce: ROS inducers in U2OS cancer cells, primary screen, cell-based, H2DCF-DA fluorescence; 2% of 46,000 active; U2OS ROS induction; ROS induction (% of piperlongumine), % at 10 µM; in the data active = ROS induction above about 79%, passing the limit was not always enough;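 also: 0% = DMSO vehicle median and 100% = reference compound median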
YB-1 expr inh: inhibitors of YB-1 gene expression, primary screen, cell-based, fluorescence; U2OS, qRT-PCR YB-1 vs CDIP delta delta Cp, 16 h; stronger effect = higher value; zero = DMSO, each unit about twofold; delta delta Cp (YB-1 minus CDIP) (no concentration beside the values); 0.37% of 30,000 active; AID 434959, 2010;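 active = delta delta Cp rounded down to an integer at or above 3, about 3 SD of DMSO wells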;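 also: higher means less YB-1 transcript or more CDIP transcript relative to DMSO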
An asterisk follows results filed as active; / = no result shown.

SMILES | U2OS ROS induce | YB-1 expr inh
COc1ccc([Si](C)(C)[C@@H]2[C@@H](CCO)O[C@]3(C(=O)N(Cc4cccc(N5CCOC5=O)c4)c4ccccc43)[C@H]2C)cc1 | 101* | -0.31
Oc1ccccc1Oc1c(F)c(F)nc(N2CCCC2)c1F | -12 | /
C[C@@H]1CN([C@@H](C)CO)C(=O)c2cccc(NC(=O)c3ccc(-c4nccs4)cc3)c2O[C@H]1CN(C)C(=O)NC1CCCCC1 | -2 | -0.13
Cc1nc2cc(NC(=O)NCc3ccco3)ccc2n1C | 100* | /
C[C@H](CO)N1C[C@H](C)[C@@H](CN(C)Cc2ccncc2)Oc2c(NC(=O)CCCCCC(=O)Nc3ccccc3N)cccc2C1=O | 5 | 0.2
C=CCNC(=O)[C@H]1[C@@H]2C(=O)O[C@@H](c3ccccc3)[C@@H](c3ccccc3)N2[C@@H](c2ccc(O)cc2)[C@]12C(=O)N(C(=O)OCCOC)c1ccc(C#CCC(C(=O)OC)C(=O)OC)cc12 | 59 | -0.34
Cc1oc2c(c1C(=O)NC1CCCC1)C(=O)c1ccccc1C2=O | 102* | 0.76
C[C@@H]1CN([C@@H](C)CO)C(=O)c2cc(NS(=O)(=O)c3ccccc3)ccc2O[C@H]1CN(C)Cc1ccc(C(F)(F)F)cc1 | 82* | 0.05
COc1cccc(-c2ncc(-c3ccccc3)o2)c1 | 85* | 0.026
COc1ccc(-c2coc3c(OC)c(OC)cc(OC4OC(CO)C(O)C(O)C4OC4OCC(O)C(O)C4O)c3c2=O)cc1 (configuration not stated) | -7 | 0.28
Cc1cc(=O)[nH]c(SCCCOc2ccccc2Cl)n1 | 12 | /
O=C(COc1ccccc1Cl)Nc1cccc(NC(=O)c2ccco2)c1 | -6 | /
COc1ccccc1NC(=O)C1=C(C)Nc2nnnn2C1c1ccccn1 (configuration not stated) | 1 | /
C=C1C(=O)O[C@@H]2C[C@H](C)[C@@H]3CC(=O)C(C)=C3C[C@H]12 | 93* | -0.09
CC1=Nc2ccc(Br)cc2C(c2ccccc2)N1CC(=O)NN (configuration not stated) | 10 | -0.079
CC(C)NC(=O)Nc1cccc2c1O[C@H](CN(C)Cc1ccncc1)[C@H](C)CN([C@@H](C)CO)C2=O | -8 | -0.36
C[C@H]1CN([C@@H](C)CO)C(=O)Cc2cc(NC(=O)NC3CCCCC3)ccc2O[C@H]1CN(C)S(=O)(=O)c1ccc(Cl)cc1 | 130* | -0.089
O=C(c1cc2ccccc2c(=O)o1)N1CCN(C(c2ccccc2)c2ccccc2)CC1 | 3 | /
C[C@@H]1CN([C@H](C)CO)C(=O)c2cc(NC(=O)Nc3ccccc3)ccc2O[C@H]1CN(C)S(=O)(=O)c1cn(C)cn1 | -4 | -0.49
CCc1cc2c(SCC(N)=O)ncnc2s1 | -3 | /
Cc1ccc(S(=O)(=O)N(C)C[C@H]2Oc3ccc(NC(=O)Cn4cnnn4)cc3CC(=O)N([C@@H](C)CO)C[C@@H]2C)cc1 | -2 | -0.073
N#Cc1cccc(C(=O)Cc2cccc(Oc3ccccc3)c2)c1 | -4 | /
COc1ccc(OC)c(S(=O)(=O)N(C)CC(=O)N2CCOCC2)c1 | -13 | /
O=c1c2ccccc2nc(SCc2ccc3c(c2)OCO3)n1-c1ccccc1 | 107* | -0.6
C[C@@H]1CN([C@H](C)CO)C(=O)c2cccc(NC(=O)Nc3ccccc3)c2O[C@H]1CN(C)Cc1ccc(Oc2ccccc2)cc1 | 22 | -0.4
SMILES | U2OS ROS induce | YB-1 expr inh
COc1cccc(Nc2nc(C3(C)CC4(CC(C)OC4=O)C(=O)O3)cs2)c1 (configuration not stated) | 92* | /
COc1ccc(-c2nc3ccc4ccccc4c3c3c2CCC3)cc1 | 138* | 0.38
COC(=O)c1cc2ccsc2n1CC(=O)N1CCCc2ccccc21 | -4 | /
O=C(Cn1c(-c2cccs2)cc2ccccc21)NC1CCCCC1 | 115* | /
C[C@@H]1CN([C@@H](C)CO)C(=O)c2cccc(NC(=O)CCCCCC(=O)Nc3ccccc3N)c2O[C@@H]1CN(C)Cc1ccc(Oc2ccccc2)cc1 | 136* | -0.16
COc1ccc(NC(=O)N(C)C[C@@H]2Oc3ccc(NC(=O)Nc4ccccc4)cc3C(=O)N([C@H](C)CO)C[C@H]2C)cc1 | -17 | -0.014
CN1CCN(C(=S)c2cn(Cc3ccc(F)cc3)c3ccccc23)CC1 | 0 | /

Screens from PubChem.
